A selection: hits, their analogues and other compounds. The true share with any hit is near 3.5%.
TWEAK-Fn14 inh: TWEAK-Fn14 signaling inhibition. TWEAK-stimulated Fn14 reporter cells, luciferase luminescence, 8 h. inhibition, % at 10 µM. 360,000 compounds, 2% hits; in the data active = inhibition above about 50%
HSP90 inh: inhibitors of HSP90 luciferase refolding in rabbit reticulocyte lysate. 290,000 compounds, 0.91% hits. AID 1789. inhibition, % at 5.6 µM. luciferase refolding luminescence, 3 h;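 active = inhibition above the screen-wide mean plus 3 SD, computed separately per campaign, cut at about 16% in these data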;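 also: 0% = DMSO wells and 100% = 60 µM geldanamycin wells; inhibitors lower the luminescence because luciferase stays unfolded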
TROY NFkB inh: blocks TROY-dependent signaling in reporter cells; Q293 LMP1-TROYcd NF-kB luciferase reporter, 4 h; inhibition, % at 10 µM; 360,000 compounds, 0.98% hits;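 active = compounds whose plate-normalised and pattern-corrected inhibition of the luciferase reporter signal at the single screening dose is 50% or more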
PPC-1+TRAIL kill: kills PPC-1 cancer cells in the presence of TRAIL. PPC-1 cells + TRAIL, ATPLite viability luminescence. cell killing (% activity), % at 4 µM or 5 µM. 220,000 compounds, 0.41% hits;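 active = cell killing above 50% in the first pass at 4 µM, then a duplicate retest at 5 µM averaging 50% or more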;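 also: plate controls were cells with TRAIL plus DMSO for no effect and medium-only wells lacking cells for full effect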
Platelet DG rel: platelet dense granule release activity; human platelet-rich plasma, SFLLRN dense granule ATP release, luminescence; inhibition, %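 (compounds screened at 7.5 µM in platelet-rich plasma)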; 300,000 compounds, 0.22% hits; AID 1663;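 active = mean replicate score, as percent of positive control, at or above 50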
TRAIL sens C8: caspase-8 TRAIL sensitization; NB7+C8 cells + TRAIL, ATPlite viability luminescence; inhibition (viability loss, TRAIL sensitization), % at 10 µM; 360,000 compounds, 1% hits; AID 624354;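 active = compounds causing at least 50% loss of cell viability in the single-dose screen, relative to plate controls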
Numbers without * were called inactive; . = no result given.

SMILES | TWEAK-Fn14 inh | HSP90 inh | TROY NFkB inh | PPC-1+TRAIL kill | Platelet DG rel | TRAIL sens C8
O=C(CN(c1ccc(Br)cc1)S(=O)(=O)c1ccc(Cl)c([N+](=O)[O-])c1)NCC1CCCO1 (centres undefined) | 54.9* | . | 13.4 | . | . | 44.3
Cc1ccccc1NC(=O)c1c(C)cc(=O)oc1C | 7.1 | 7.1 | -15.2 | -5.0 | 10.2 | 1.7
O=C(Nn1c(SCc2cccc([N+](=O)[O-])c2)nc2ccccc2c1=O)c1ccccc1 | -26.0 | 6.8 | 13.5 | 15.2 | -0.6 | -0.3
Cc1ccccc1NC(=O)CON=C(N)c1ccccc1 | 1.3 | . | -2.6 | . | . | -7.8
CCOc1cccc(Nc2cc3n(c(=O)n2)CCc2cc(OC)c(OC)cc2-3)c1 | 2.2 | 2.6 | 4.8 | 11.1 | -9.5 | -21.3
Cc1nn(-c2cccc(C(=O)O)c2)c(C)c1[N+](=O)[O-] | 3.5 | -1.6 | 2.2 | 11.7 | -1.9 | 5.3
CNC(=O)c1sc(N2N=C3/C(=C/c4ccccc4)CCCC3C2c2ccccc2)nc1C (centres undefined) | 58.4* | 0.8 | 30.0 | 4.5 | 7.8 | -8.8
Cc1cc(-c2ccc(C(C)C)c(S(=O)(=O)N3CCN(c4ccccn4)CC3)c2)on1 | 7.9 | 3.6 | 13.5 | . | -0.6 | 30.5
COc1ccc(-c2nc(SCC(=O)N(CC(C)C)c3c(N)n(Cc4ccccc4)c(=O)[nH]c3=O)n[nH]2)cc1 | 7.5 | . | 4.0 | . | 6.0 | 51.1*
CCN1C(=O)/C(=C/c2nc3ccccc3c(=O)n2-c2ccccc2)c2ccccc21 | 58.4* | 1.9 | 27.1 | -13.7 | 2.0 | 5.2
O=C(NC1CCS(=O)(=O)C1)c1ccccc1Cl (centres undefined) | 3.3 | . | -8.1 | . | . | 3.5
COc1ccc(Br)c(Cn2c(C)c(C(=O)NCc3ccccc3C(F)(F)F)sc2=O)c1 | 13.5 | . | 69.1* | . | . | 1.8
CC(C)c1ccc(C(CC(=O)O)N2Cc3ccccc3C2=O)cc1 (centres undefined) | 17.4 | -0.6 | 11.6 | . | -0.9 | -7.9
COc1ccc(NS(=O)(=O)c2ccc(O)c(NS(=O)(=O)c3ccc(NC(C)=O)cc3)c2)cc1 | 10.0 | . | 5.7 | . | . | -3.4
COc1cccc(NC(=O)Nc2cccc(C(=O)O)c2)c1 | 4.3 | 76.7* | -21.9 | 21.4 | 6.5 | 25.0
CC(Oc1ccc(Br)cc1Cl)C(=O)Nc1ccncc1 (centres undefined) | 27.0 | -5.7 | 22.6 | . | 2.6 | 17.0
Cc1ccccc1NS(=O)(=O)c1ccc(NC(=O)N2CCCCC2)cc1 | -4.6 | -1.5 | 11.2 | . | -0.9 | -2.4
Cc1ccc(S(=O)(=O)c2ccc([N+](=O)[O-])o2)cc1 | 102.2* | . | 58.6* | . | . | 92.4*
CCC(C)(C)NC(=O)C(c1ccccn1)N(C(=O)c1csnn1)c1ccc(C)c(C)c1 (centres undefined) | -15.1 | -2.5 | -30.5 | -15.0 | -0.3 | -3.9
COc1ccc(Nc2cc3n(c(=O)n2)CCc2cc(OC)c(OC)cc2-3)c(C)c1 | -18.6 | 0.7 | 4.0 | . | 79.8* | -10.3
COc1cc(OC)cc(C(=O)Nc2nc3ccccc3[nH]2)c1 | -20.8 | -4.1 | -5.5 | 21.6 | 4.1 | 52.6*
OC(c1ccccc1)c1nc(-c2cccs2)cs1 (centres undefined) | -26.8 | . | -68.3 | . | . | 8.9
CCN(CC)S(=O)(=O)c1cc(NC(=O)C(=O)c2c(-c3ccccc3)cc3ccccn23)ccc1C | 61.7* | 12.8 | 13.0 | 26.2 | 1.9 | 3.3
COc1cccc(C(=O)Nc2cc(C)on2)c1 | -0.8 | . | -43.5 | . | . | 26.2
O=C(CCCOc1ccc(Cl)cc1Cl)NCCc1ccccn1 | 30.6 | 3.9 | 69.4* | . | 3.5 | 12.3
SMILES | TWEAK-Fn14 inh | HSP90 inh | TROY NFkB inh | PPC-1+TRAIL kill | Platelet DG rel | TRAIL sens C8
CCOC(=O)CN1C(=O)S/C(=C/c2cc(C)n(-c3ccccn3)c2C)C1=O | 6.2 | 2.4 | 0.5 | 17.9 | 0.9 | 24.1
CC1CN(S(=O)(=O)c2ccc(C(=O)Nc3nncs3)cc2)CC(C)O1 (centres undefined) | 1.6 | . | 1.1 | . | . | 2.6
COc1cccc(CCc2nnc(CCC(=O)N3CCN(Cc4ccccn4)CC3)o2)c1 | 5.0 | -1.2 | -3.4 | 7.8 | 9.8 | -1.3
C=CCN(c1ccccc1OC)S(=O)(=O)c1cccc(C(=O)OCC(=O)c2c[nH]c3ccccc23)c1 | 84.7* | -1.2 | 17.0 | -0.8 | -5.5 | 6.2
Cc1sc2ncnc(N3CCC(C(=O)Nc4ccc(S(N)(=O)=O)cc4)CC3)c2c1C | 49.9 | . | 36.1 | . | . | -2.2
CCOc1ccc(-c2cc(C(=O)Nc3ccc(C)c(NS(C)(=O)=O)c3)[nH]n2)c(C)c1 | 51.5* | . | 39.4 | . | . | 29.8
c1ccc(CCC2CCCCN2Cc2nc(-c3ccc4c(c3)OCO4)no2)nc1 (centres undefined) | -6.8 | 0.8 | -5.8 | 1.0 | 9.3 | 1.1
CC(=O)c1cccc(-c2ccnc3c2CC(C(=O)NCc2cccs2)O3)c1 (centres undefined) | 26.6 | . | 19.3 | . | . | 17.7
CN(C)CCCN(C(=O)/C=C/c1cccs1)c1nc2c(F)cccc2s1 | 19.7 | 3.3 | 4.7 | 14.1 | 3.1 | 55.0*
Cc1ccc(NC(=O)c2c3c(nc4ccccc24)CCC3)cc1S(=O)(=O)N(C)C | 71.0* | -5.3 | 47.8 | -2.9 | 2.1 | 2.2
COC(=O)c1ccccc1-c1ccc(/C=N/NC(N)=O)o1 | -11.6 | 0.1 | 4.5 | 21.9 | -3.3 | -11.2
Cc1ccccc1NCC(=O)N/N=C/C(Br)=C/c1ccccc1 | 57.7* | 2.5 | 20.4 | 16.7 | -3.2 | 10.1
CC(C)C[C@@H](CN1CCCC1CN1C(=S)NC[C@@H]1Cc1ccc(O)cc1)N1C[C@H](Cc2ccc(O)cc2)N(CC2CCCCC2)C1=S (some centres undefined) | 55.9* | . | 17.1 | . | . | 23.9
CCN(CC)S(=O)(=O)c1ccc(C(=O)NCCOC(=O)c2ccc(F)cc2F)cc1 | 9.5 | 3.1 | 1.1 | . | -3.3 | 1.8
O=c1[nH]c(=S)[nH]c2c1[C@H](CCc1cccc(Cl)c1)O[C@H](C1CCCC1)C2 | 2.0 | . | 20.1 | . | . | 18.1
N#C/C(=C\Nc1ccccc1O)c1nc2ccccc2o1 | 42.9 | -0.2 | 51.5* | 2.8 | -10.6 | 6.6
Cc1cc(/C=N/n2c(COc3ccccc3)nc3ccccc3c2=O)c(O)c([N+](=O)[O-])c1 | 40.9 | -2.4 | 13.4 | 4.6 | -2.2 | 51.1*
Cc1ccc(-c2cc(C(=O)N3CCN(c4ccccc4O)CC3)c3ccccc3n2)o1 | 0.0 | -5.1 | -35.3 | . | 43.6 | 64.8*
CC[C@H](C)[C@@H](C(=O)NCCCCCCCCCCC(=O)N1CCN(C(=O)OC(C)(C)C)CC1)n1cc(CCCCCNC(=O)OC(C)(C)C)nn1 | 96.3* | . | 44.6 | . | . | 40.1
C[C@H](CO)N1C[C@H](C)[C@@H](CN(C)C(=O)c2ccc(N3CCN(C)CC3)cc2)OCc2cnnn2CCCC1=O | -9.4 | . | 11.1 | . | . | -21.7
O=C1c2ccccc2C(=O)c2c1oc(C(F)(F)F)c2C(=O)c1ccccc1 | 74.3* | -1.1 | 54.9* | 20.1 | 0.0 | 96.1*
COc1ccc2nc(NC(=O)CCNC(=O)c3ccco3)sc2c1 | -16.3 | . | -71.0 | . | . | 4.1
CC(C)c1c(C(=O)N/N=C/c2cccc(OCc3ccc(F)cc3)c2)nnn1-c1nonc1N | 48.9 | 0.8 | 52.7* | . | -4.9 | -1.6
COc1cc(NC(=O)COC(=O)CCOc2ccc(C)cc2)cc(OC)c1 | -2.2 | 0.2 | 24.9 | . | 1.8 | -12.3
COc1ccc(CNc2ccc3c(c2)CCC3)cc1Br | 56.9* | 2.9 | 48.4 | . | -2.5 | 18.5
Cc1cc(Br)cn2c(Cc3ccccc3)c(-c3ccco3)nc12 | 84.6* | . | 6.2 | . | . | -14.8

Source: PubChem (several laboratories)
